# Rows were chosen to be rich in hits. Some 1.5% of all compounds tested hit in one or more screens of this group.
# HGIII-sPLA2 inh – Inhibits HGIII-sPLA2 liposome hydrolysis, primary screen; QFRET BODIPY PC-A2 liposome hydrolysis, fluorescence; Q9NZ20; inhibition, % at 12.2 µM; 370,000 compounds, 0.56% hits;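 active = inhibition above mean plus 3 SD of compounds lying within the high and low control bounds, cut at about 19% in these data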
# PLCg1 inh – PLC-gamma1 (human) inhibition, primary screen | P19174 | purified PLC-gamma1, fluorogenic substrate, fluorescence | inhibition, % at 12.2 µM | 370,000 compounds, 0.84% hits | AID 720700
# PLC-beta3 inh – PLC-beta3 (human) inhibition, primary screen | Purified PLC-beta3, fluorogenic substrate, fluorescence | inhibition, % at 12.2 µM | Q01970 | 370,000 compounds, 0.18% hits | AID 720704; in the data active = inhibition above about 11%
# DAGLB inh – diacylglycerol lipase beta (human) inhibition; Q8NCG7; HEK293T DAGLB membrane lysate, EnzChek fluorogenic substrate; inhibition, % at 5.17 µM; 340,000 compounds, 0.059% hits; AID 504411; in the data active = inhibition above about 34%
# PLCg1 ctr – inhibits human PLC-gamma1 in PLC-beta3 counter-screen | AID 743258 | purified PLC-gamma1, fluorogenic substrate, fluorescence | 3,300 compounds, 3.1% hits | inhibition, % at 12.3 µM | shares compounds with PLCg1 inh
# PLCb3 confirm – human PLC-beta3 inhibition, confirmation | purified PLC-beta3, fluorogenic substrate fluorescence | 3,300 compounds, 1% hits | inhibition, % at 12.3 µM | shares compounds with PLCg1 inh; in the data active = inhibition above about 11%
# Hits are given with their value; 0 = inactive; - = no result given. Cut-off read from the data, not from the text of the source, unless noted: active = inhibition above about 9.5%; inactive = the rest.
SMILES,HGIII-sPLA2 inh,PLCg1 inh,PLC-beta3 inh,DAGLB inh,PLCg1 ctr,PLCb3 confirm
O=C(Cc1ccc(NC(=O)C2CCN(C(=O)C3CCCCC3)CC2)cc1)Nc1ccc(C(=O)N2CCOCC2)cc1,0,12.9,0,0,0,0
Nc1[nH]c(C(=O)c2ccccc2)c(-c2cccc3ccccc23)c1C(=O)NC1CCCCC1,0,0,0,-,-,-
CNC(=O)C[C@H]1CC[C@H]2[C@@H](COc3ccc(NC(=O)Nc4ccccc4)cc3C(=O)N2C)O1,0,0,0,-,-,-
O=C(Nc1ccccc1)c1cc(C2CCCCN2S(=O)(=O)c2ccccc2)on1 (stereo not drawn),0,10,0,-,0,0
Cc1nnc(N/N=C/c2ccco2)n1N,0,0,0,0,-,-
Cc1nn(C)cc1S(=O)(=O)N1CCN(Cc2ccc(F)cc2Cl)CC1,0,0,11.8,0,0,0
COc1cccc(-c2csc(NC(=O)Nc3ccccc3)n2)c1,0,12,0,0,0,0
COc1cc(CNc2ncnc3c2ncn3[C@H]2CN(Cc3cccc(C(F)(F)F)c3)C[C@@H](CO)O2)cc(OC)c1OC,0,9.6,0,-,0,0
Cc1ccccc1C(=O)NC(C)c1ccc2c(c1)CCCC2 (stereo not drawn),0,10.3,13.1,0,0,0
CC(=O)Nc1ccc(S(=O)(=O)N2c3ccc(F)cc3CCC2C)cc1 (stereo not drawn),0,10.0,0,0,0,0
CCN1Cc2nnn(Cc3ccccc3)c2-c2ccccc2S1(=O)=O,0,0,0,-,-,-
CCCC1CCC2(CCC(=O)N2CCOC)CC1 (stereo not drawn),0,0,0,-,-,-
CCOc1ccccc1NC(=O)Nc1ccncc1,0,9.8,0,0,0,0
COC(=O)C12OCC34C(CC5C(C)=C(O)C(=O)CC5(C)C3C(O)C1O)OC(=O)C(OC(=O)C=C(C)C)C24 (stereo not drawn),0,12.3,0,0,0,0
O=C(CN(C1CC1)S(=O)(=O)c1ccc(S(=O)(=O)N2CCCCCC2)cc1)Nc1ccccc1,0,0,0,0,-,-
O=C1Nc2ccccc2C1=Nc1cccc([N+](=O)[O-])c1,0,0,0,0,-,-
CCOc1ccc(Cl)cc1S(=O)(=O)N1CCN(c2ccc(C)c(C)c2)CC1,0,10,0,0,0,0
CC(=O)c1cccc(N=C2NC(=O)CS2)c1,0,0,0,0,-,-
COc1cccc(C(=O)N/N=C/c2ccc(OC3CSC3)cc2)c1,0,10.0,0,0,0,0
Cc1cc(OCCCC(=O)NCCc2ccccn2)ccc1Cl,0,9.5,0,0,0,0
O=c1[nH]c(CSc2nc3ccccc3s2)nc2ccccc12,0,0,0,0,-,-
COc1ccc(CSc2nnc(C)n2N)cc1[N+](=O)[O-],0,10.4,0,0,0,0
N#CCC[C@@H]1CC[C@]2(CCCN(C(=O)c3ccc4ccccc4n3)C2)O1,0,0,0,-,-,-
COc1ccc(Nc2cc(C)nc3nc(C)nn23)cc1Cl,0,9.6,0,0,0,0
CN(C)S(=O)(=O)c1cccc(-c2nnc(SCCNCCO)n2-c2ccc(F)cc2)c1,0,14,14,0,-,-
SMILES,HGIII-sPLA2 inh,PLCg1 inh,PLC-beta3 inh,DAGLB inh,PLCg1 ctr,PLCb3 confirm
O=C(CN1CCN(C(=O)N2CCCCC2)CC1)Nc1ccc(F)cc1,0,11,0,0,0,0
O=C(c1ccc(CSc2nc3ccncc3[nH]2)cc1)N1CCN(c2cccc(Cl)c2)CC1,0,16.1,0,0,0,0
C=CCNC(=O)C(C(=O)OCC)C1CCCCC1 (stereo not drawn),0,10,14,0,0,0
Cc1ccc2c(c1)C1CS(=O)(=O)N(CC(C)C)C(=O)N1C2 (stereo not drawn),0,0,0,-,-,-
O=C1C=C[C@H]2CC[C@@H](O)[C@@H]1[C@@H]2Sc1ccccc1,0,10,0,-,0,0
Cc1ccc(-c2nc(C3CCCN(S(=O)(=O)c4ccc(C)c(C)c4)C3)no2)cc1 (stereo not drawn),0,0,0,-,-,-
O=C(c1ccncc1)N1CCCC(N2CCN(c3ccc(F)cc3)CC2)C1 (stereo not drawn),0,11,0,0,0,0
C[C@@H]1OC(c2ccccc2)N(C)[C@H]2C[C@H]3c4[nH]c5cccc(-c6ccccc6)c5c4CCN3C[C@@H]12 (stereo partly drawn),0,0,0,-,-,-
Cc1ccc(CN2CCC(c3cc(-c4ccc(Cl)cc4)n[nH]3)CC2)cc1,0,11,0,0,0,0
COc1ccc2sc(C)nc2c1NC(C)=O,0,12,0,0,0,0
COC(=O)C[C@H]1CC[C@H]2[C@H](COc3ccc(NC(=O)c4cccs4)cc3C(=O)N2C)O1,0,0,0,-,-,-
CC(=O)OCC(=O)Nc1ccc(Cl)cc1Cl,0,10,0,0,0,0
COc1ccc2cc1Oc1ccc(cc1)CC1c3c(cc(OC)c4c3Oc3cc5c(cc3O4)CCNC5C2)CCN1C (stereo not drawn),-,-,-,0,-,-
O=C(O)c1ccc(Cl)cc1NC(=O)C1CCCO1 (stereo not drawn),0,0,12,0,0,0
Cc1c(C(=O)NN)[nH]c2ccc([N+](=O)[O-])cc12,0,0,59.0,-,0,0
CC(C)(C)N(NC(=O)Nc1ccccc1)C(=O)c1ccccc1,0,13,0,0,0,0
COc1ccc(S(=O)(=O)N2CCCCCC2)cc1NC(=O)Cc1cc(OC)c(OC)c(OC)c1,0,0,0,0,-,-
Cc1cc(NC(=O)Nc2cccc(Cl)c2)n(-c2ccccc2)n1,0,0,0,0,-,-
Cc1ccc(CNCc2ccco2)cc1,0,0,0,0,-,-
CC(C)Cc1cc(C(=O)Nc2cc(C(F)(F)F)ccc2Cl)no1,0,12.1,0,0,0,0
Cc1ccc(N(Cc2ccccc2F)S(C)(=O)=O)c(C)c1,0,0,0,0,-,-
CC(=O)Nc1cccc(-c2nnc3n2CC(C)S3)c1 (stereo not drawn),0,15,0,0,0,0
CCC(=O)NC(c1ccc(C)cc1)c1cc([N+](=O)[O-])c2cccnc2c1O (stereo not drawn),0,0,0,0,-,-
CCn1c(SCC(=O)Nc2ccc(Cl)cc2)nc2nc3c(cc2c1=O)CCCC3,0,0,0,0,-,-
CN(C)c1ccc(N=Nc2ccccc2Br)cc1,0,0,0,0,-,-
Nc1n[nH]c(N)c1N=Nc1ccc(Cl)cc1,0,20,14,0,0,0
O=C(CSc1nnc(-c2cccnc2)n1-c1ccc(Cl)cc1)Nc1ccc(S(=O)(=O)Nc2nccs2)cc1,0,0,0,-,-,-
COc1ccc(OC)c(NC(=O)COC(=O)Cc2ccc(Br)cc2)c1,0,0,0,0,-,-
Cc1ccc(C(=O)/C=C\C(=O)c2ccc(C)cc2)cc1,0,0,0,0,-,-
